In PubChem BioAssay:
The source made the active and inactive calls. The rule behind the calls is not given here.

biological target: Pantothenate synthetase (Mycobacterium tuberculosis (strain ATCC 25618 / H37Rv)) (UniProt P9WIL5); test: Recombinant Mtb pantothenate synthetase (PanC) inhibitors, coupled enzyme, confirmatory (AID 375); settings: coupled enzyme assay; at 10 µM, active compounds read high;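 note: 0% = full reaction with vehicle and 100% = no enzyme background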
Sequence (P9WIL5 whole entry, looked up): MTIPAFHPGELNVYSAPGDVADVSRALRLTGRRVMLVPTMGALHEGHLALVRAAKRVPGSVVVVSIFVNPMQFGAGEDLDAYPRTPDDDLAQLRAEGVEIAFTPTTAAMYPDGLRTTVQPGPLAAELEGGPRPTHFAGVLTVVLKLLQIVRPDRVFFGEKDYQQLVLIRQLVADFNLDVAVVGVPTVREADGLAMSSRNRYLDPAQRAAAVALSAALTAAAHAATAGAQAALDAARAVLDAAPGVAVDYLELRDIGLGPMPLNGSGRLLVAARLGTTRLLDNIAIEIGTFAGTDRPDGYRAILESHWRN

Structure (SMILES)	inhibition
CN1CCc2c(sc3c2C(=O)NC(c2cccc(OC(=O)c4cccs4)c2)N3)C1 (stereo not given)	0% (inactive)
CCCNC(=O)c1cc(S(=O)(=O)N2CCc3ccccc32)ccc1F	0% (inactive)
O=C(O)c1[nH]c2ccc(Cl)cc2c1CC(=O)N1CCN(C(=O)c2ccco2)CC1	2% (inactive)
CC(C)c1nnc(NC(=O)C2CCCCC2)s1	1% (inactive)
Brc1ccc(-c2cn3cccnc3n2)cc1	0% (inactive)
COC(=O)C(CC(C)C)NC(=O)CSc1nc(-c2ccccc2)c(C#N)c(=O)[nH]1 (stereo not given)	0% (inactive)
Cn1c(=O)c(-c2ccccc2)nn2c3ccccc3nc12	0% (inactive)
CC(=O)Nc1ccccc1OCC(=O)c1cc(C)n(Cc2cccs2)c1C	0% (inactive)
O=C(c1ccc(Br)o1)N(c1ccc(Br)cc1)C1C=CS(=O)(=O)C1 (stereo not given)	0% (inactive)
Cc1ccccc1OCc1nnc2n1CC(C)S2 (stereo not given)	0% (inactive)
COC(=O)c1ccc(CSc2nnnn2Cc2ccccc2)cc1	0% (inactive)
CCCNC(=O)C1=C(C)C(=O)OC12CCC(C)CC2 (stereo not given)	0% (inactive)
Cc1cc(C)n(-c2ccc(C(=O)Nc3ccc4c(c3)OCCO4)cc2)n1	2% (inactive)
COc1ccc(C)cc1NC(=O)C1CCN(S(=O)(=O)c2cccc3cccnc23)CC1	19% (inactive)
Cc1ccc(Cn2nnc3c(=O)n(CC(=O)NCC4CCCO4)cnc32)cc1 (stereo not given)	0% (inactive)
Fc1ccccc1-c1nc(-c2ccccc2)no1	5% (inactive)
CCOc1ccc(NC(=O)c2ccccc2O)cc1	0% (inactive)
COc1ccc(S(=O)(=O)NCCCN2CCOCC2)c2ccccc12	0% (inactive)
Cc1cccn2cc(-c3ccccc3)nc12	0% (inactive)
O=C(NC1CCCCCC1)c1cc(S(=O)(=O)N2CCC3(CC2)OCCO3)ccc1F	5% (inactive)

Structure (SMILES)	inhibition
COc1ccc(OC)c(NC(=O)CS(=O)(=O)c2ccccc2)c1	0% (inactive)
Cc1nc(NC(=O)c2ccccc2)sc1-c1csc(NCc2ccco2)n1	0% (inactive)
COc1ccc(-n2ncc3c(NCc4ccccn4)ncnc32)cc1	11% (inactive)
CN(c1ccccc1)C(c1ccc(F)cc1)c1nnnn1CC1CCCO1 (stereo not given)	0% (inactive)
O=C(O)CC1SC(=Nc2cccc(C(F)(F)F)c2)NC1=O (stereo not given)	0% (inactive)
O=C(c1cccc2ccccc12)N1CCC(N2CCN(c3ccccc3)CC2)CC1	0% (inactive)
CC(=O)N(C)C1(c2nnnn2CCOC(=O)Nc2ccc(Cl)cc2)CCCCC1	0% (inactive)
COCCN1Cc2cccc(C(=O)Nc3cccnc3)c2C1=O	1% (inactive)
COC(C)(C)c1cc(C(C)(C)C)nc(N)n1	0% (inactive)
CC(=O)c1ccc(NS(=O)(=O)c2ccccc2)cc1	0% (inactive)
Cc1ccc2nc(/C(C#N)=N/O)[nH]c2c1	10% (inactive)
CCCCn1c(=O)[nH]c(=O)c2c1nc(COc1ccc(C#N)cc1)n2CCC	4% (inactive)
CC(C)CC1NC(=O)N(CC(=O)N2CCN(S(=O)(=O)c3ccc(Cl)cc3)CC2)C1=O (stereo not given)	0% (inactive)
CCN(CC)C(=O)c1sc2nc(-c3cccs3)cc(-c3cccs3)c2c1N	0% (inactive)
NC(=O)SCC(=O)Nc1cccc(Cl)c1	1% (inactive)
CN(C)[C@@H]1C(=O)C(C(N)=O)=C(O)[C@@]2(O)C(=O)C3=C(O)c4c(O)ccc(Cl)c4[C@@H](O)[C@H]3C[C@@H]12	0% (inactive)
CC(C)NC(=O)CSc1nnc(-c2ccc(C(C)(C)C)cc2)n1C	1% (inactive)
CCOc1cc(/C=N/n2cnnc2)cc(Br)c1O	0% (inactive)
COc1ccc(OC)c(C2/C(=C(\O)c3ccc4c(c3)OCCO4)C(=O)C(=O)N2CCCN(C)C)c1 (stereo not given)	0% (inactive)
O=C1CC(N2CCN(c3ccc(Cl)c(Cl)c3)CC2)C(=O)N1 (stereo not given)	0% (inactive)
